# Measured values from PubChem BioAssay AID651919 (Sanford-Burnham Center for Chemical Genomics, 2012).
# “And” between values parts separate entries of the source, which are not always exact repeats. Identical values can stand only once.
# Target: C-X-C chemokine receptor type 6 (Homo sapiens) (UniProt O00574)
# Assay: antagonism of CXCR6 versus CXCR5 signaling – cell-based, CHO-K1 PathHunter beta-arrestin, luminescence, set 4, selectivity assay for CXCR6 antagonist project, profiling panel (AID 651919)
# Settings: run 2, at 79 µM (top of the series)
# Sequence of C-X-C chemokine receptor type 6 (Homo sapiens) (O00574 whole entry, looked up): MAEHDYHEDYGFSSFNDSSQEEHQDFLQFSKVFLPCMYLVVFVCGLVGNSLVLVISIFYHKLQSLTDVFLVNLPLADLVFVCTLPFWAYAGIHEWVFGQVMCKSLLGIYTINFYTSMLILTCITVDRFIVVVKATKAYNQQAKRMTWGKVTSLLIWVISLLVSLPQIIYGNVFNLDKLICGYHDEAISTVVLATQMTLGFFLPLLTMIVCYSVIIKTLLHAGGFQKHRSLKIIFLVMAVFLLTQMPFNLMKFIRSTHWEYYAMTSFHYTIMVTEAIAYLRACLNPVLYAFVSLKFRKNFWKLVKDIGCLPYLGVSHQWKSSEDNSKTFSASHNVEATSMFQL
row,Structure (SMILES),inhibition
1,COc1cc(OC)cc(C(=O)NC2CC3CCCC(C2)N3CC(=O)Nc2ccccc2)c1 (centres undefined),3.13%
2,COc1ccc(C(=O)NC2CC3CCCC(C2)N3CC(=O)Nc2ccc(Cl)cc2)cc1OC (centres undefined),14.6%
3,O=C(CN1C2CCCC1CC(NC(=O)c1ccc3c(c1)OCO3)C2)Nc1ccc(Cl)cc1 (centres undefined),-3.16%
4,COc1cccc(C(=O)NC2CC3CCCC(C2)N3CC(=O)Nc2ccc(Cl)cc2)c1 (centres undefined),-8.76%
5,COc1ccc(NC(=O)CN2C3CCCC2CC(NC(=O)c2ccc4c(c2)OCO4)C3)cc1 (centres undefined),4.54%
6,COc1ccc(C(=O)NC2CC3CCCC(C2)N3CC(=O)Nc2ccc(F)cc2)cc1OC (centres undefined),29.3%
7,O=C(CN1C2CCCC1CC(NC(=O)c1ccccc1)C2)Nc1ccccc1 (centres undefined),7.76%
8,COc1cc(OC)cc(C(=O)NC2CC3CCCC(C2)N3CC(=O)Nc2ccc(Cl)cc2)c1 (centres undefined),-8.8%
9,COc1cc(C(=O)NC2CC3CCCC(C2)N3CC(=O)Nc2ccc(F)cc2)cc(OC)c1OC (centres undefined),81.3%
10,COc1cc(C(=O)NC2CC3CCCC(C2)N3CC(=O)Nc2ccccc2)cc(OC)c1OC (centres undefined),94% and 90.4%
11,COc1ccc(C(=O)NC2CC3CCCC(C2)N3CC(=O)Nc2ccc(Cl)cc2)cc1 (centres undefined),-10.3%
12,COc1cc(C(=O)NC2CC3CCCC(C2)N3CC(=O)Nc2ccc(C)cc2)cc(OC)c1OC (centres undefined),77.6%
13,COc1ccc(C(=O)NC2CC3CCCC(C2)N3CC(=O)Nc2ccc(F)cc2)cc1 (centres undefined),-0.539%
14,COc1cccc(C(=O)NC2CC3CCCC(C2)N3CC(=O)Nc2ccccc2)c1 (centres undefined),8.64%
15,COc1ccc(NC(=O)CN2C3CCCC2CC(NC(=O)c2cc(OC)cc(OC)c2)C3)cc1 (centres undefined),-0.62%
16,O=C(CN1C2CCCC1CC(NC(=O)c1ccc3c(c1)OCO3)C2)Nc1ccccc1 (centres undefined),5.06%
17,COc1cc(OC)cc(C(=O)NC2CC3CCCC(C2)N3CC(=O)Nc2ccc(F)cc2)c1 (centres undefined),-4.2%

row,Structure (SMILES),inhibition
1,COc1ccc(C(=O)NC2CC3CCCC(C2)N3CC(=O)Nc2ccccc2)cc1 (centres undefined),8.56%
2,COc1ccc(C(=O)NC2CC3CCCC(C2)N3CC(=O)Nc2ccc(C)cc2)cc1 (centres undefined),6.15%
3,COc1ccc(NC(=O)CN2C3CCCC2CC(NC(=O)c2ccc(OC)cc2)C3)cc1 (centres undefined),4.54%
4,Cc1ccc(NC(=O)CN2C3CCCC2CC(NC(=O)c2ccc4c(c2)OCO4)C3)cc1 (centres undefined),5.62%
5,O=C(CN1C2CCCC1CC(NC(=O)c1ccc3c(c1)OCO3)C2)Nc1ccc(F)cc1 (centres undefined),-2.79%
6,COc1cccc(C(=O)NC2CC3CCCC(C2)N3CC(=O)Nc2ccc(F)cc2)c1 (centres undefined),2.48%
7,COc1cc(C(=O)NC2CC3CCCC(C2)N3CC(=O)Nc2ccccc2Cl)cc(OC)c1OC (centres undefined),100% and 99.1%
8,COc1ccccc1NC(=O)CN1C2CCCC1CC(NC(=O)c1cc(OC)c(OC)c(OC)c1)C2 (centres undefined),98.2%
9,COc1cccc(C(=O)NC2CC3CCCC(C2)N3CC(=O)Nc2ccc(C)cc2)c1 (centres undefined),3.25%
10,COc1ccc(NC(=O)CN2C3CCCC2CC(NC(=O)c2cccc(OC)c2)C3)cc1 (centres undefined),-0.0157%
11,COc1ccc(NC(=O)CN2C3CCCC2CC(NC(=O)c2ccc(OC)c(OC)c2)C3)cc1 (centres undefined),-3.76%
12,COc1ccc(NC(=O)CN2C3CCCC2CC(NC(=O)c2cc(OC)c(OC)c(OC)c2)C3)cc1 (centres undefined),61.4%
13,COc1cc(C(=O)NC2CC3CCCC(C2)N3CC(=O)Nc2ccc(Cl)cc2)cc(OC)c1OC (centres undefined),90.4%
14,COc1ccc(C(=O)NC2CC3CCCC(C2)N3CC(=O)Nc2ccccc2)cc1OC (centres undefined),30.3%
15,COc1ccc(C(=O)NC2CC3CCCC(C2)N3CC(=O)Nc2ccc(C)cc2)cc1OC (centres undefined),4.86%
16,COc1ccc(CN2C3CCCC2CC(NC(=O)c2cc(OC)c(OC)c(OC)c2)C3)cc1 (centres undefined),56.8%
17,COc1cc(OC)cc(C(=O)NC2CC3CCCC(C2)N3CC(=O)Nc2ccc(C)cc2)c1 (centres undefined),55.4%
